From PubChem BioAssay (Tox21)
Records with an inconclusive call do not appear. Activity calls are given as the source filed them. Calls follow the shape of the full dose curve.

Assays:
[1] = biological target: Acetylcholinesterase (Homo sapiens) (UniProt P22303); assay: Acetylcholinesterase (AChE) small molecule antagonists: colormetric cell-based qHTS assay (AID 1347395); also: nearly all actives have a fitted effect of over 30% in size
Method in brief: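 Colorimetric readout: DTNB quantifies thiocholine from acetylthiocholine hydrolysed by endogenous AChE of SH-SY5Y cells (2,000/well, plated overnight). Compound pretreatment 30 min, substrate incubation 90 min, both 37 C.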

[2] = biological target: Acetylcholinesterase (Homo sapiens) (UniProt P22303); assay: Acetylcholinesterase (AChE) small molecule antagonists: enzyme-based qHTS assay (AID 1347397); conditions: Potency: AChE enzyme activity inhibition; outcome: AChE enzyme activity inhibition; also: nearly all actives have a fitted effect of over 55% in size
Method in brief: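 Human recombinant acetylcholinesterase; substrate acetylthiocholine; thiocholine quantified with DTNB (colorimetric). Compound preincubation 30 min RT; reaction 10 min RT.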

[3] = biological target: Acetylcholinesterase (Homo sapiens) (UniProt P22303); assay: Acetylcholinesterase (AChE) small molecule antagonists: fluorescence cell-based qHTS assay (AID 1347398); conditions: Potency: AChE activity; outcome: AChE activity; also: nearly all actives have a fitted effect of over 50% in size
Method in brief: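 Thiocholine generated from acetylthiocholine by SH-SY5Y cell AChE is detected with Thiolite Green (Ex/Em 490/520 nm) after 40 min at room temperature, following 30 min compound pretreatment at 37 C.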

[4] = biological target: Acetylcholinesterase (Homo sapiens) (UniProt P22303); assay: Acetylcholinesterase (AChE) small molecule antagonists: enzyme-based qHTS assay with human liver microsomes (AID 1347399); conditions: Potency: qHTS inhibition; outcome: qHTS inhibition; also: nearly all actives have a fitted effect of over 60% in size
Method in brief: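 Recombinant human AChE (50 mU/mL in the enzyme mix) and human liver microsomes (0.25 mg/mL final) were preincubated with compound and NADPH (0.25 mg/mL final) for 30 min at 37 C. Acetylthiocholine/DTNB was then added; thiocholine was read colorimetrically after 10 min at room temperature.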

Measured: Potency

Acetylcholinesterase (Homo sapiens), sequence (P22303 whole entry, looked up): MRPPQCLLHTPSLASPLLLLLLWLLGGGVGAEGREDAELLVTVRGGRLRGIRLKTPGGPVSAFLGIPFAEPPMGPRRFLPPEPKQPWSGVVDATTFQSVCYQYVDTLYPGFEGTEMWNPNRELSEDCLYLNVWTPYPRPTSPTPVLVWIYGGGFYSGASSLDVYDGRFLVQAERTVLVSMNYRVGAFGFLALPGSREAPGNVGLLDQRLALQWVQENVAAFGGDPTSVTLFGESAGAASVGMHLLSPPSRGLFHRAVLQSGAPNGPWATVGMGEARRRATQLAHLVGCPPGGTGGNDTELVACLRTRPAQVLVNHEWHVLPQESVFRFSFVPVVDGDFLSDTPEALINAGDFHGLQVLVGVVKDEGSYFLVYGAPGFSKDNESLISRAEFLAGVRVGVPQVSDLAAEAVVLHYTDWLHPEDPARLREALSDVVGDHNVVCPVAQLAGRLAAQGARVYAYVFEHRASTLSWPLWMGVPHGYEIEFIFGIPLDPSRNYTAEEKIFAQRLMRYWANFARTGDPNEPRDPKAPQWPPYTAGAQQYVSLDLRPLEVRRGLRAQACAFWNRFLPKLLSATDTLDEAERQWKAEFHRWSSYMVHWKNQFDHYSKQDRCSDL

CCCCCCCCCCCCCCC
inactive: all assays above

COc1ccc(Cc2cnc(N)nc2N)cc1OC
inactive: all assays above

C=C[Si]1(C)O[Si](C)(C=C)O[Si](C)(C=C)O[Si](C)(C=C)O1 (stereo not given)
inactive: all assays above

Cc1ccc(S(=O)(=O)NC(=O)NC2CCCCC2)cc1
inactive: all assays above

CC(C)(C)CC(C)(C)c1ccc(O)c(Cc2ccc(Cl)cc2Cl)c1
inactive: all assays above

CC(C)C(=O)c1c(C(C)C)nn2ccccc12
inactive: all assays above

O=[N+]([O-])c1c(Cl)cc(Cl)cc1Cl
inactive: all assays above

Cn1c(=O)c2c(ncn2CCO)n(C)c1=O
inactive: all assays above

C=C(C)C(=O)OCCN(C)C
inactive: all assays above

CCCCC/C=C/C=C/C=O
inactive: all assays above

O=Cc1ccc(Cl)c(Cl)c1
inactive: all assays above

CCC(C)(C)OC
inactive: all assays above

OC[C@@H](O)[C@H](O)[C@H](O)[C@@H](O)CO
inactive: all assays above

CC1(C)C(=O)NC(=O)N1CO
inactive: all assays above

CC(C)=CCCC(C)CCO (stereo not given)
inactive: all assays above

C=C1C(CCl)(CCl)C2(Cl)C(Cl)C(Cl)C1(Cl)C2(Cl)Cl (stereo not given)
inactive: all assays above

CC(=O)OC(C)OC(C)=O
inactive: all assays above

CCOC(/C=C(\C)CCC=C(C)C)OCC
inactive: all assays above

C=CCCCCCCCCC(=O)OCC
inactive: all assays above

Clc1nc(C(Cl)(Cl)Cl)c(Cl)c(Cl)c1Cl
inactive: all assays above

CC(=O)OCc1ccc2c(c1)OCO2
inactive: all assays above

NC(=O)N(O)[C@@H]1COc2cc(OCc3ccccc3)ccc21
inactive: all assays above

NC(=O)NS(=O)(=O)c1ccc(N)cc1
inactive: all assays above

c1cc(-c2ccncc2)ccn1
inactive: all assays above

CCCNC(=O)NS(=O)(=O)c1ccc(Cl)cc1
inactive: all assays above

O=C(c1ccccc1O)c1ccccc1O
inactive: all assays above

CCCCCC(N)=O
inactive: all assays above

O=[Se](O)O
inactive: all assays above

NC(=O)N(O)[C@@H]1C=C[C@H](Oc2cccc(Oc3ccc(F)cc3)c2)C1
inactive: all assays above

Nc1cc(Cl)cc(S(=O)(=O)O)c1O
inactive: all assays above

COC(=O)c1cccnc1
inactive: all assays above

C=CCn1c(=O)n([C@@H]2O[C@H](CO)[C@@H](O)[C@H]2O)c2nc(N)[nH]c(=O)c21
inactive: all assays above

C=C(C)[C@@H]1CCC2=CC(=O)C[C@@H](C)[C@]2(C)C1
inactive: all assays above

CC/C=C\CCOC(C)OCC (stereo not given)
inactive: all assays above

C=Cc1ccc(OC(C)=O)cc1
inactive: all assays above

O=Cc1ccccc1[N+](=O)[O-]
inactive: all assays above

CN=C(N)NC(=O)Nc1c(C)cccc1C
inactive: all assays above

Oc1ccc(/C=C/c2cc(O)cc(O)c2)cc1
inactive: all assays above

CC1Cc2ccccc2N1NC(=O)c1ccc(Cl)c(S(N)(=O)=O)c1 (stereo not given)
inactive: all assays above

CC(=O)c1ccc(Cl)c(Cl)c1Cl
inactive: all assays above

Nc1cc(N)cc(C(=O)O)c1
inactive: all assays above

COCC(C)N (stereo not given)
inactive: all assays above

COc1ccc(C(=O)CC(=O)c2ccc(C(C)(C)C)cc2)cc1
inactive: all assays above

CCCCCCC/C=C/C=O
inactive: all assays above

CC(C)(O)CCC(C)(C)O
inactive: all assays above

CC(=O)Nc1ccc(C(=O)O)cc1
inactive: all assays above

CCCCCCCCCCCCCCCCCC(=O)OCC(O)CO (stereo not given)
inactive: all assays above

O=S(=O)(O)c1ccc(O)cc1
inactive: all assays above

CC1(C)Cc2cccc(N)c2O1
inactive: all assays above

O[C@@H]([C@H](O)[C@H](O)CBr)[C@H](O)CBr
inactive: all assays above

COC(=O)Cc1cccc2ccccc12
inactive: all assays above

O=S(=O)(O)c1ccc2cc(O)ccc2c1
inactive: all assays above

CC[C@H](C)[C@@H](C(=O)O)n1sc2ccccc2c1=O
inactive: all assays above

CCOC(=O)C(C)Oc1ccc(Oc2cnc3cc(Cl)ccc3n2)cc1 (stereo not given)
inactive: all assays above

N#Cc1nc(Cl)c(Cl)c(Cl)c1Cl
inactive: all assays above

Oc1ccc2ccccc2c1N=Nc1ccccc1
inactive: all assays above

CC(=O)N(CC(O)CN(C(C)=O)c1c(I)c(C(=O)NCC(O)CO)c(I)c(C(=O)NCC(O)CO)c1I)c1c(I)c(C(=O)NCC(O)CO)c(I)c(C(=O)NCC(O)CO)c1I (stereo not given)
inactive: all assays above

NC(=S)NC(N)=S
inactive: all assays above

O=S1(=O)CCCO1
inactive: all assays above

Nc1ccn([C@@H]2O[C@H](CO)[C@@H](O)C2O)c(=O)n1 (stereo not given in full)
inactive: all assays above
